Experiment [1] relates to Human papillomavirus type 1a protein E7 (residues 44-93). The experiment is described as follows: small molecules binding HPV E7 44-93 – biochemical, small-molecule microarray, residues 44-93, 635 nm fluorescence, primary screen (AID 1108).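 Further: E7 fragment applied at 1 µg/mL in TBST for 1 h at 4 C; score combines spot fluorescence with its signal to noise ratio.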 The settings on record: fluorescence 635 nm, higher = more signal.
Experiment [2] can be described thus: hepatitis C replication reporter changes, two-sided – Huh7 cells, luciferase reporter, HCV replication inhibitor project, primary screen (AID 1109).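 Further: huh7 hepatoma cells harbouring a luciferase neomycin HCV replicon reporter; luciferase luminescence as measure of HCV replicon replication; test concentration not given here.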 To be noted: Huh7 HCV replicon luciferase reporter, 48 h; higher = more signal. (In general: A reporter such as luciferase makes a cellular process visible.)
In experiment [3] the target is Left-right determination factor 2 (Homo sapiens) (UniProt O00292). The experiment is described as follows: small molecules binding LEFTY2 protein – biochemical, small-molecule microarray, 635 nm fluorescence scan, primary screen (AID 1110). The settings on record: higher = more signal.
Left-right determination factor 2 (Homo sapiens), sequence (O00292 whole entry, looked up): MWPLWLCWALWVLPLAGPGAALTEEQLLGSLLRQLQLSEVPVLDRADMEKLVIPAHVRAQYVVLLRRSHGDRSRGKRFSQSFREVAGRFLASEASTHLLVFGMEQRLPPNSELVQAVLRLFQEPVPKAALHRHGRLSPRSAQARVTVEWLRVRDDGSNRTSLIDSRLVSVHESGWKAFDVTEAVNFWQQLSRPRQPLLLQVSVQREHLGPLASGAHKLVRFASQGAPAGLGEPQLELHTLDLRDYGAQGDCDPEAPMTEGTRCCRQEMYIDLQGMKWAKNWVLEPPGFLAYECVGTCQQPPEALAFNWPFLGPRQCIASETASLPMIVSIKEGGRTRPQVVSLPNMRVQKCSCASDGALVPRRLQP
Experiment [4] deals with Calmodulin-1 (Homo sapiens) (UniProt P0DP23). Description: small molecules binding calmodulin-1 with EGTA – biochemical, small-molecule microarray, Cy5-labelled CALM1, profiling panel (AID 1111).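 Further: labelled calmodulin applied in Tris saline Tween buffer holding calcium plus EGTA and DTT.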 The settings on record: Cy5-CALM1 binding fluorescence, higher = more signal.
Experiment [5] has the same target. Description: small molecules binding Ca-loaded calmodulin-1 – biochemical, small-molecule microarray, Cy5-labelled CALM1, plus calcium, artefact control for SMM control-protein annotation, profiling panel (AID 1112).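 Further: score merges spot fluorescence with signal to noise from triplicate slides.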 The settings on record: Cy5-CALM1 binding fluorescence, higher = more signal.
A short description of experiment [6]: probe aWnt5a binding to arrayed compounds – biochemical, biotinylated probe, 635/667 nm fluorescence, primary screen (AID 1113).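 Further: score merges 667 nm fluorescence intensity with signal-to-noise per printed feature.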 The settings on record: small-molecule microarray, higher = more signal.
The nature of experiment [7]: probe aShh binding to arrayed compounds – biochemical, biotinylated probe, 635/667 nm fluorescence, primary screen (AID 1114).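 Further: probe is biotin-labelled aShh protein from a stem cell growth factor screen; measures binding of labelled protein to compounds printed on the slide; score merges feature fluorescence at 667 nm with signal-to-noise.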 To be noted: small-molecule microarray, higher = more signal.
A short description of experiment [8]: probe aNog binding to arrayed compounds – biochemical, biotinylated probe, 635/667 nm fluorescence, primary screen (AID 1115).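 Further: probe is biotinylated aNog protein used at 0.15 µg/mL for 1 h at 4 C; z-score combines 667 nm fluorescence of each spot with its signal to noise.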 The settings on record: small-molecule microarray, higher = more signal.
For experiment [9], the target named is Torsin-1A-interacting protein 1 (Homo sapiens) (UniProt Q5JTV8). The experiment is described as follows: compound microarray binding of lysate hLAP1 – cell lysate, small-molecule microarray, COS7 lysate, 635/667 nm fluorescence, primary screen (AID 1116). The settings on record: 635 nm fluorescence, higher = more signal.
Torsin-1A-interacting protein 1 (Homo sapiens), sequence (Q5JTV8 whole entry, looked up): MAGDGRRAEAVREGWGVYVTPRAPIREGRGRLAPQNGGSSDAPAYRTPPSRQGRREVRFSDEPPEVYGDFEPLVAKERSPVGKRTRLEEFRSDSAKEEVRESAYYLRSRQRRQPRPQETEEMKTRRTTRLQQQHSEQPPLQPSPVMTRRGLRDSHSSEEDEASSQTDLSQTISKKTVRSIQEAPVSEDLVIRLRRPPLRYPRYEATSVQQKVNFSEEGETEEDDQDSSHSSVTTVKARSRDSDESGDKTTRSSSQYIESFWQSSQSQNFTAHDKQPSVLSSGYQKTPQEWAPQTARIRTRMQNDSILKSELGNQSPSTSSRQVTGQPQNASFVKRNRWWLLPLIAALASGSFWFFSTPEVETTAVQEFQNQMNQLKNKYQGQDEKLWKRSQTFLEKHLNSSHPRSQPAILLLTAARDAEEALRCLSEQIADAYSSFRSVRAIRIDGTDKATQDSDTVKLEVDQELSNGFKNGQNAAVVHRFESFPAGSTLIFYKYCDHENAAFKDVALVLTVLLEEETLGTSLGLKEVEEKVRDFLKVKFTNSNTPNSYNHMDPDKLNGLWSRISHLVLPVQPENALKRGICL
The target of experiment [10] is Alpha-bungarotoxin (Bungarus multicinctus) (UniProt P60615). Description: compounds binding labelled alpha-BTX control protein – biochemical, small-molecule microarray, Alexa647 label, 635/667 nm fluorescence, artefact control for SMM control protein annotation, profiling panel (AID 1117). The settings on record: alpha-BTX-A647 binding fluorescence, higher = more signal.
Alpha-bungarotoxin (Bungarus multicinctus), sequence (P60615 whole entry, looked up): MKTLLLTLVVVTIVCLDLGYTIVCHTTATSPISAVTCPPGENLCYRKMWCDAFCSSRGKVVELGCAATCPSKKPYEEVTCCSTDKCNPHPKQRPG

For the next experiment, the target named is Albumin (Bos taurus) (UniProt P02769). The experiment is described as follows: compounds binding labelled BSA control protein – biochemical, small-molecule microarray, Alexa647 label, 635/667 nm fluorescence, artefact control for SMM control protein annotation, profiling panel (AID 1118).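 Further: score merges 667 nm emission intensity and signal-to-noise per printed compound spot.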 The settings on record: BSA-A647 binding, fluorescence 635 nm, higher = more signal.
Albumin (Bos taurus), sequence (P02769 whole entry, looked up): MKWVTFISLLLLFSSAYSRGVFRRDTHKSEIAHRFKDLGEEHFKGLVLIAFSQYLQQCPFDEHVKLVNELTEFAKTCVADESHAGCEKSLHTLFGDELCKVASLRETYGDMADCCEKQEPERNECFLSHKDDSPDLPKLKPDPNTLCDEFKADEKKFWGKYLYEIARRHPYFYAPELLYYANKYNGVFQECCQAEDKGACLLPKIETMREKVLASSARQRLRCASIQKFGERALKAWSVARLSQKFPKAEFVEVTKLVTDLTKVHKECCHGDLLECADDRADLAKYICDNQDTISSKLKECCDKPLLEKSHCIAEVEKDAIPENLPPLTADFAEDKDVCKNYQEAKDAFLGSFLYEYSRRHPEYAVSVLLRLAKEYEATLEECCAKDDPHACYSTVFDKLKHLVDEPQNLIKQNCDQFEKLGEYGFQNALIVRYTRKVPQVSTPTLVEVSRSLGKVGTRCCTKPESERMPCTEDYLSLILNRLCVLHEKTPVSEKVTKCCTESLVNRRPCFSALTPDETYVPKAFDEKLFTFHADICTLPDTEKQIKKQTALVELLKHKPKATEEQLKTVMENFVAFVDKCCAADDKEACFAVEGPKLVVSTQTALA

The nature of experiment [11]: probe aXIP binding to arrayed compounds – biochemical, NeuroSMM set, 635/667 nm fluorescence, primary screen (AID 1119).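 Further: probe is the protein aXip251-270 applied at 1 µg/mL to compound-printed slides; binding of probe to printed compounds measured as 667 nm fluorescence plus signal to noise.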 To be noted: small-molecule microarray, higher = more signal, called active from +8 up or from −8 down.
Experiment [12] is described as follows: probe aNOTCH3 binding on compound microarray – biochemical, small-molecule microarray, 635/667 nm fluorescence, primary screen (AID 1120).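 Further: probe is a biotin-tagged antibody raised against NOTCH3 rather than NOTCH3 protein; score merges spot fluorescence near 667 nm with spot signal to noise.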 To be noted: higher = more signal.
Experiment [13] can be described thus: probe aNOTCH2 binding on compound microarray – biochemical, small-molecule microarray, 635/667 nm fluorescence, primary screen (AID 1121).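 Further: score merges feature fluorescence read at 667 nm with its signal to noise.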 To be noted: higher = more signal.
The target of experiment [14] is Carbonic anhydrase 2 (Homo sapiens) (UniProt P00918). Description: compounds binding carbonic anhydrase 2 – biochemical, small-molecule microarray, Alexa647-labelled CAII, profiling panel (AID 1122). To be noted: CAII-A647 binding fluorescence, higher = more signal.
Experiment [15] is described as follows: COS7 lysate on small-molecule microarray, probe aHis, 635 nm (AID 1123).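 Further: z-score combines 667nm fluorescence intensity with signal-to-noise per printed compound spot.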 To be noted: COS7 cell lysate, fluorescence, higher = more signal.
The nature of experiment [16]: probe aLAP1 signal on lysate-treated microarray – cell lysate, small-molecule microarray, COS7 lysate, primary screen (AID 1124).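 Further: lysate comes from COS7 cells expressing LAP1 and is applied at 0.3 µg/mL; score merges spot fluorescence near 667 nm with signal-to-noise over triplicate slides.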 The settings on record: probe aLAP1, fluorescence, higher = more signal.
The next experiment deals with Sam68 (KHDRBS1). The experiment is described as follows: compounds binding KHDRBS1 protein – biochemical, small-molecule microarray, 635 nm fluorescence, primary screen (AID 1125).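 Further: score merges 667 nm channel intensity with signal to noise over triplicate slides.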 The settings on record: higher = more signal.
Experiment [17] relates to Chordin-like protein 2 (CHRDL2). Description: compounds binding chordin-like 2 – biochemical, small-molecule microarray, 635 nm fluorescence, primary screen (AID 1126).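 Further: printed compound slides probed with Chrdl2 protein at 4 µg/mL for 1 h at 4 C; score merges 667 nm emission intensity with signal to noise over three replicate slides.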 The settings on record: fluorescence 635 nm, higher = more signal.
For experiment [18], the target named is Concanavalin-A (Canavalia ensiformis) (UniProt P02866). The experiment is described as follows: compounds binding concanavalin A lectin – biochemical, small-molecule microarray, Alexa647 label, 635 nm, artefact control for SMM control protein annotation, primary screen (AID 1127).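 Further: z combines 667 nm emission intensity with signal-to-noise across three replicate slides.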 The settings on record: ConA-A647 binding fluorescence, higher = more signal.
Concanavalin-A (Canavalia ensiformis), sequence (P02866 whole entry, looked up): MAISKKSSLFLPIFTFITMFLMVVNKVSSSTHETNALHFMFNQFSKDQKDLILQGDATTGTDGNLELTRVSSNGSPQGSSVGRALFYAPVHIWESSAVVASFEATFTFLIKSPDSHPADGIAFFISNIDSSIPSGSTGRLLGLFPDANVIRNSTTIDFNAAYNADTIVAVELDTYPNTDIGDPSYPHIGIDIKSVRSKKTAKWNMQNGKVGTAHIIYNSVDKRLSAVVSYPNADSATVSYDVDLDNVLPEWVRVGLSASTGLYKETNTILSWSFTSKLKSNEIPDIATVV

We go through five molecules from PubChem BioAssay.

The source made the active and inactive calls.

For the molecule `O=C1C=C[C@@H](O)[C@@H]2[C@@H]3C(=O)N(C4CCCCC4)C(=O)[C@@H]3CC[C@@H]12`, the composite z-score in [1] was 0.502; in [3], 0.71; in experiment [4] it was -0.0865; in experiment [5] it was -0.713; in experiment [6], -0.0459; in experiment [7] it was -0.0793. The composite z-score was -0.158 in experiment [8]; 0.191 in experiment [9]; 0.518 in experiment [10]; 0.13 with Albumin (Bos taurus); 0.0738 in experiment [12]; -0.126 in [13]. Further, the composite z-score in experiment [14] is 0.143; in [15] it was 0.214; in experiment [16], 0.196; with Sam68 (KHDRBS1) it was 0.595; in experiment [17], 0.542; in [18], 0.273. In addition, the z-score in [2] was -4.18. Besides, the composite Z-score in [11] was -0.388 (inactive).
Consider `CC(C)(C)N1C(=O)[C@H]2[C@H]3[C@H](O)[C@H](O)CC(=NOC[C@@H](O)COCc4ccco4)[C@H]3CC[C@H]2C1=O`, for which the composite z-score in [1] was 0.39; in [3] it was -0.203; in [4] it was -0.0051; in experiment [5], -0.333; in experiment [6] it was -0.147; in experiment [7], -0.0471. Besides, the composite z-score in experiment [8] is 0.0868; in experiment [9], 0.706; in experiment [10] it was 1.15; with Albumin (Bos taurus) it was 0.383; in [12] it was -0.128; in experiment [13] it was -0.117. For the same molecule, the composite z-score in experiment [14] came out at 0.282; in experiment [15] it was 0.327; in [16] it was 0.72; with Sam68 (KHDRBS1) it was 0.396; in experiment [17], 0.479; in experiment [18], 0.315. Further, the z-score in experiment [2] was 0.61. Moreover, the composite Z-score in [11] was -0.0443 (inactive).
In the case of `CCOC(=O)[C@H](Cc1ccccc1)NC(=O)CCC1CC(OC(=O)NCCc2ccc(F)cc2)CC2(CCCC(COC(=O)NCc3cccc(C(F)(F)F)c3)O2)O1` (stereo not given in full), the composite z-score in experiment [1] is 1.3; in experiment [3], 0.763; in [4], 1.43; in experiment [5], 0.465; in experiment [6], -0.154; in experiment [7] it was -0.221. Also, the composite z-score is 0.0498 in experiment [8]; 0.109 in [9]; 1.04 in experiment [10]; 0.825 with Albumin (Bos taurus); 0.148 in experiment [12]; -0.192 in experiment [13]. Moreover, the composite z-score in experiment [14] worked out at 0.499; in experiment [15] it was 2.08; in experiment [16] it was 0.137; with Sam68 (KHDRBS1), 1.3; in experiment [17], 0.285; in experiment [18], 1.06. The molecule further had a z-score in experiment [2] of -1.8. Besides, the composite Z-score in experiment [11] was 1.43 (inactive).
Regarding `COC(=O)[C@H](C)NC(=O)CCC1CC(OC(=O)NCc2cccc3ccccc23)CC2(CCCC(COC(=O)NCc3ccccc3)O2)O1` (stereo not given in full), the composite z-score in [1] is 1.15; in experiment [3] it was 0.648; in [4] it was 0.426; in experiment [5], -0.543; in experiment [6], -0.0721; in [7] it was -0.206. Also, the composite z-score was -0.495 in experiment [8]; 0.177 in experiment [9]; 0.389 in experiment [10]; -0.0725 with Albumin (Bos taurus); 0.062 in [12]; -0.104 in [13]. The composite z-score in experiment [14] is 0.288; in experiment [15], 0.763; in experiment [16], -0.206; in the experiment with Sam68 (KHDRBS1), 1.26; in experiment [17], 0.7; in experiment [18], 0.984. The z-score in experiment [2] is -0.922. The composite Z-score in [11] is 0.142 (inactive).
In the case of `COc1ccc(O[C@H]2C=C[C@@H](c3ccccc3)O[C@@H]2CO)cc1`, the composite z-score was -0.438 in experiment [1]; 0.213 in experiment [3]; -0.329 in experiment [4]; -0.643 in experiment [5]; -0.148 in experiment [6]; 0.0278 in experiment [7]. For the same molecule, the composite z-score in [8] is 0.041; in experiment [9], 0.171; in [10], 0.441; with Albumin (Bos taurus), -0.311; in [12], 0.0762; in [13], -0.104. Besides, the composite z-score in experiment [14] was 0.131; in experiment [15] it was -0.209; in [16], 0.0797; in the experiment with Sam68 (KHDRBS1), -0.713; in experiment [17] it was 0.495; in [18], 0.304. The molecule further gave a z-score in experiment [2] of 0.231. In experiment [11], the composite Z-score was -0.0521 (inactive).
